These results are taken from the supplement of paper PMC11006884.

Of roughly 6,500 targets only a part is listed; those with a hit were picked by preference. About 2% of all pairs of compound and target were hits.

Compound in the test: COC(=O)C#Cc1ccccc1 [methyl 3-phenylpropiolate]
Nature of the test: log2 ratio of iodoacetamide-alkyne labeling of the cysteine site, DMSO over compound (competition); higher = stronger covalent engagement of the cysteine by the compound, active = 1 or more. The following applies: 500 µM; treatment time 1 h; system: HEK293T cell lysate. In a few lines: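 HEK293T lysate at 2 mg/mL was treated with vehicle or electrophile (500 µM) for 1 h at ambient temperature, then labelled with iodoacetamide alkyne (1 h), clicked to sCIP-TMT reagents, pooled, digested with trypsin overnight at 37 °C, enriched on streptavidin and eluted with acid. Peptides were analysed by Orbitrap Eclipse LC-MS/MS with FAIMS and quantified in FragPipe, using duplicate channels and three replicates, with cysteines quantified in only one replicate excluded. The log2 competition ratio for each cysteine is the mean control-channel reporter intensity divided by the mean compound-channel reporter intensity.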

UniProt Q9BTC0, sequence (Q9BTC0 whole entry, looked up): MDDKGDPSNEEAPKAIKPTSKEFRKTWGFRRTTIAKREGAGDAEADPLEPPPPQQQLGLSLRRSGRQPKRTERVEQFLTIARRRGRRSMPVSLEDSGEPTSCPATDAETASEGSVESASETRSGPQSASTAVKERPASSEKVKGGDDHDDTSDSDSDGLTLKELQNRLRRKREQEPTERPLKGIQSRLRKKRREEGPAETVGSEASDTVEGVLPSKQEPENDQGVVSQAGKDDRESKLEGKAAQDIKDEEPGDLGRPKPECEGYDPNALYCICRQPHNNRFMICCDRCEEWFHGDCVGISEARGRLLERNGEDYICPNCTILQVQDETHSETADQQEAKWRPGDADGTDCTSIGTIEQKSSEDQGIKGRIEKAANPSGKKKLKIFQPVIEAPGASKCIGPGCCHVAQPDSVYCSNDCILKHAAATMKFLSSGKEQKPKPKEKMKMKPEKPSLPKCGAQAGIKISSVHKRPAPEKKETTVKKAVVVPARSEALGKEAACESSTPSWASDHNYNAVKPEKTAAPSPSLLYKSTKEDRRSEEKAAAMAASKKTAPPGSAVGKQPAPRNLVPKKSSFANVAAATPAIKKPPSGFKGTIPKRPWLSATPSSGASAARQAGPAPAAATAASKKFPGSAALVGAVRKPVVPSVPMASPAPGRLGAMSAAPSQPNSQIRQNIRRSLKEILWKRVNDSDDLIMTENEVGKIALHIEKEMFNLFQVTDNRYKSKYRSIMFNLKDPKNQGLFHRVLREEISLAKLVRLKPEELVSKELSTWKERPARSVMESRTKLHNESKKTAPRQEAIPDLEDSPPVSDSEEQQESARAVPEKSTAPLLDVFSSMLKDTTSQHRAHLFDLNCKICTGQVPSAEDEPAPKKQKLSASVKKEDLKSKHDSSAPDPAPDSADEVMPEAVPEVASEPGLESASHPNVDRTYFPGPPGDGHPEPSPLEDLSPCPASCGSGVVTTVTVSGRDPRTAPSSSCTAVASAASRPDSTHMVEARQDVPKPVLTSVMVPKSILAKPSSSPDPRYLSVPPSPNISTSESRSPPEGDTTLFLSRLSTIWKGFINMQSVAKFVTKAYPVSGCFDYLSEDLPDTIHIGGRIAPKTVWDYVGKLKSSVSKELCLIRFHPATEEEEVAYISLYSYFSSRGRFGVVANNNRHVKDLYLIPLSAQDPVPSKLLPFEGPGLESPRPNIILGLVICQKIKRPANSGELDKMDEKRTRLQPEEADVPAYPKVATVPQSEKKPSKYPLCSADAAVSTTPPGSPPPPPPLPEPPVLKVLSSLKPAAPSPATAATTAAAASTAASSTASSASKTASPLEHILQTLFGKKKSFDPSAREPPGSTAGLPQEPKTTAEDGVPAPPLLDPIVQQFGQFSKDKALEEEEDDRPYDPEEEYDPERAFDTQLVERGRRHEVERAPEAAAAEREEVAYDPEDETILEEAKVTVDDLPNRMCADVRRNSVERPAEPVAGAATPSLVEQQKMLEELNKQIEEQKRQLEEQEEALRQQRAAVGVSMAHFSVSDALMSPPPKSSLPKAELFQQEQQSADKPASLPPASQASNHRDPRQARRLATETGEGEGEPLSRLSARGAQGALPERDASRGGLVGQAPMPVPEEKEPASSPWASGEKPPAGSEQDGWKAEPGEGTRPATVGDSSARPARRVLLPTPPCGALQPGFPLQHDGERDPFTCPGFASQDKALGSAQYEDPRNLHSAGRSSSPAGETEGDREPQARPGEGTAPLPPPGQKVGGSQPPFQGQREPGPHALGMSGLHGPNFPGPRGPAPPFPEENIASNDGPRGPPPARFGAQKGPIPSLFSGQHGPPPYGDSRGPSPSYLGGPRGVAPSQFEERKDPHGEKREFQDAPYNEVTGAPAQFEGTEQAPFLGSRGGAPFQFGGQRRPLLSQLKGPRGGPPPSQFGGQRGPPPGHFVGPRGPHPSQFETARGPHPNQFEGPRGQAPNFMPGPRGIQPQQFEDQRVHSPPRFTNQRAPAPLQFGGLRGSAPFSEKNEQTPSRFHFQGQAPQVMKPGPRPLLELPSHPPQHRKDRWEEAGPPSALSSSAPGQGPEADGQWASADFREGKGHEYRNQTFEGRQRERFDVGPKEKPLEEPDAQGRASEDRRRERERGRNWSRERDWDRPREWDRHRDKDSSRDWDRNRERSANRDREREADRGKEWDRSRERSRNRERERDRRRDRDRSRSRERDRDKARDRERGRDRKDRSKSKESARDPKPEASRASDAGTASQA
UniProt Q68CP9, sequence (Q68CP9 whole entry, looked up): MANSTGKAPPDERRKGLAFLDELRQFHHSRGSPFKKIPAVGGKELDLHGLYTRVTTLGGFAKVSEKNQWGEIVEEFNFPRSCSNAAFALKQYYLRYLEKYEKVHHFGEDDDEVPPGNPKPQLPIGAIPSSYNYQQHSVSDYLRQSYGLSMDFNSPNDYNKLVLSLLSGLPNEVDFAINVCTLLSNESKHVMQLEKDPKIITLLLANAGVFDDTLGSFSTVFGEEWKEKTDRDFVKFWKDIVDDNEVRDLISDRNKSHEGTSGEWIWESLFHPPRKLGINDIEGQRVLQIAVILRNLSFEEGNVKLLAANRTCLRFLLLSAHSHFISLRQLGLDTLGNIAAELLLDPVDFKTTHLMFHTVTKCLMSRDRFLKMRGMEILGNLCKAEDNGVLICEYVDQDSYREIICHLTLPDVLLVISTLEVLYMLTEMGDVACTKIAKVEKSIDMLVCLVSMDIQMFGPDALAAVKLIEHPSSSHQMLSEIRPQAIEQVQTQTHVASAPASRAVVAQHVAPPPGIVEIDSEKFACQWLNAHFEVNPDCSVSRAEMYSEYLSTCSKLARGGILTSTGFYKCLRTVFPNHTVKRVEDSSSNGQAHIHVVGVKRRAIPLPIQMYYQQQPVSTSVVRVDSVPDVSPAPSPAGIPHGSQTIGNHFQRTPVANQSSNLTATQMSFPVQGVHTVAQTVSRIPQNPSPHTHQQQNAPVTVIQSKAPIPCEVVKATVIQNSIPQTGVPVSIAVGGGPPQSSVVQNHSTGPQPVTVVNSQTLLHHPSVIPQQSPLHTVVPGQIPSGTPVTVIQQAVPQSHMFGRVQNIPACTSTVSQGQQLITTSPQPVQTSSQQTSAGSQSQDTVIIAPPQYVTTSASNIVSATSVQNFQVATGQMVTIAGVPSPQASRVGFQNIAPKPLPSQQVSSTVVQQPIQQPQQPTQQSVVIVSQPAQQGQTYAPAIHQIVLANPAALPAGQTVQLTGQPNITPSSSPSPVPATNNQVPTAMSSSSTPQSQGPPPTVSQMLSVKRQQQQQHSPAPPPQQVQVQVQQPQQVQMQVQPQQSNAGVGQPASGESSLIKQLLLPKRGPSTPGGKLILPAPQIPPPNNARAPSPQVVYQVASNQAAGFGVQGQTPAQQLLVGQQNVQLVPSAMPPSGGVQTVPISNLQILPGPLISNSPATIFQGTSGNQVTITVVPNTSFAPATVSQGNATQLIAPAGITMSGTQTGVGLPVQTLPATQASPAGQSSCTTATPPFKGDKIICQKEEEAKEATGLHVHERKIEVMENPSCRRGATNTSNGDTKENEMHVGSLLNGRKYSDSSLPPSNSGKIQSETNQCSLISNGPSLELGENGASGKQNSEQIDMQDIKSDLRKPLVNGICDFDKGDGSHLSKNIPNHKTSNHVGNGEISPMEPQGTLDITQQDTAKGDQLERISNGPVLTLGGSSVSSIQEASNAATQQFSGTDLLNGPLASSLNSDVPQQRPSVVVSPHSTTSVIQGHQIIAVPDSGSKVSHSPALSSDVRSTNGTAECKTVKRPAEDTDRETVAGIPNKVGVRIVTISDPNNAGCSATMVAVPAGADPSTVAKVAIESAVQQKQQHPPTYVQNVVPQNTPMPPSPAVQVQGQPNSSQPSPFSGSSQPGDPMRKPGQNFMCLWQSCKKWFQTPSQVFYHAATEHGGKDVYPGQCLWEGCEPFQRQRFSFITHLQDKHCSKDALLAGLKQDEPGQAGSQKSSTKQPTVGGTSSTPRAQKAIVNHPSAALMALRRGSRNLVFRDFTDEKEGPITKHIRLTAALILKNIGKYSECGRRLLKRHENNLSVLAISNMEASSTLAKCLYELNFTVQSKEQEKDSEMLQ
UniProt Q9BQE3, sequence (Q9BQE3 whole entry, looked up): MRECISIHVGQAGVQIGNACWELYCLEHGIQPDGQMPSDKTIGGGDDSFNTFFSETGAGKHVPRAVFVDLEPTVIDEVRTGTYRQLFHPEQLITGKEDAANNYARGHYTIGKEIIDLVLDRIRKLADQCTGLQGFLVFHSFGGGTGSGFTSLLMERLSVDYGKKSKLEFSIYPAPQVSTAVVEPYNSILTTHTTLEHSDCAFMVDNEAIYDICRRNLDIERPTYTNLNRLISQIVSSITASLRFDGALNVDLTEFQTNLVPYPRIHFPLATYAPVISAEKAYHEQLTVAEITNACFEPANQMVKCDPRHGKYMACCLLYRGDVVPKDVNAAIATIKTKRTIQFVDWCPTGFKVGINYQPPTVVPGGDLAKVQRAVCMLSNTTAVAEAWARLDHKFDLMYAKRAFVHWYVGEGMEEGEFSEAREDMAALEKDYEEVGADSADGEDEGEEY
UniProt Q969Z0, sequence (Q969Z0 whole entry, looked up): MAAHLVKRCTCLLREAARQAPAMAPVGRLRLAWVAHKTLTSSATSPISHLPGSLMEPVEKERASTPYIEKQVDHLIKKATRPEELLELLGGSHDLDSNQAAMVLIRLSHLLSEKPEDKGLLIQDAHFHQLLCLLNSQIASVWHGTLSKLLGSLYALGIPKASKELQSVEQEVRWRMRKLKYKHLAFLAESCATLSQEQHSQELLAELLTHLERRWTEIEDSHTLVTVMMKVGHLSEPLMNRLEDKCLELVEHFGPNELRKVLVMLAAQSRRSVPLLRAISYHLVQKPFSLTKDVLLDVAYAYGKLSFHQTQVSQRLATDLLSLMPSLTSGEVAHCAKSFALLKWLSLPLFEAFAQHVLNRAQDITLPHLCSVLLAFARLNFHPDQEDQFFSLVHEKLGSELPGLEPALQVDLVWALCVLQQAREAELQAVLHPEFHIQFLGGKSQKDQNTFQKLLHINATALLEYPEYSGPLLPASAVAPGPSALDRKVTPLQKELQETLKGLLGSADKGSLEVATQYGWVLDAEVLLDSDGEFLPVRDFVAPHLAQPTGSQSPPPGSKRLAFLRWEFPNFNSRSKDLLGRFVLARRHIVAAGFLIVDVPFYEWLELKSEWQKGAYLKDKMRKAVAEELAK

For the target TBRG4 C335 (UniProt Q969Z0), the “log2 ratio of iodoacetamide-alkyne labeling” value (shortened to “log2 ratio”) is 0.436 (inactive).

For the target NSD1 C1689 (UniProt Q96L73), the “log2 ratio” value was 0.216 (inactive).

Turning to AKAP1 C376 (UniProt Q92667), the “log2 ratio” value is 1.15 (active). Then CYFIP1 C98 (UniProt Q7L576), with 1.78 (active); and ANKRD11 C1845 (UniProt Q6UB99), with 1.24 (active). In the case of DHX38 C27 (UniProt Q92620) it was 1.36 (active); in that of ARID2 C1549 (UniProt Q68CP9), 0.434 (inactive); in that of ZNF746 C425 (UniProt Q6NUN9), 0.385 (inactive).

On to PHIP C612 (UniProt Q8WWQ0), for which the “log2 ratio” value is -0.25 (inactive).

Turning to UniProt Q92888_C892, the “log2 ratio” value is 0.0678 (inactive). Take TUBA1C C295 (UniProt Q9BQE3): the “log2 ratio” value is 0.453 (inactive).

On to RANBP9 C610 (UniProt Q96S59), for which the “log2 ratio” value is 0.53 (inactive). Then SLFN11 C126 (UniProt Q7Z7L1), with 0.146 (inactive); and SMAP2 C196 (UniProt Q8WU79), with 0.318 (inactive); and UniProt Q7RTV0_C61, with 0.11 (inactive). In the case of DIDO1 C455 (UniProt Q9BTC0) it was 0.67 (inactive); in that of GTF3C2 C608 (UniProt Q8WUA4), 0.147 (inactive). For SMCR8 C644 (UniProt Q8TEV9), the “log2 ratio” value is 0.488 (inactive).

On to PDCD6IP C40 (UniProt Q8WUM4), for which the “log2 ratio” value was 0.812 (inactive). Regarding CAND1 C275 (UniProt Q86VP6), the “log2 ratio” value is -0.226 (inactive). Take EDC3 C137 (UniProt Q96F86): the “log2 ratio” value is 1.09 (active). Then UniProt Q8N1G2_C794, with 0.107 (inactive).
